# High-throughput results (PubChem)
# A549 tox – counter-screen for Nrf2 inhibitors: cytotoxicity in A549 cells; actives 0.16% (n = 390,000); A549 ARE-Fluc cells, CellTiter-Fluor viability, 18-24 h; AID 504648; Potency, µM (series often up to 46 µM), actives largely listed as inhibitors
#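 A549 ARE-Fluc cells in 5% FBS OPTI-MEM, 5000 cells/well, rested 2 h then exposed to compounds in concentration-response for 18-24 h at 37 °C. Viability by CellTiter-Fluor fluorescence (Ex 405/Em 525) after 30 min; luciferase luminescence (BugLite, 15 min, RT) read afterwards.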
# Nrf2 inh – inhibitors of Nrf2 signaling. AID 504444. A549 ARE-Fluc reporter, luciferase luminescence, 18-24 h. actives 2.1% (n = 360,000). Potency, µM (top dose mostly 46 µM), actives largely listed as inhibitors; note: nearly all actives have a fitted effect of over 60% in size
#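 In this cell-based qHTS, ARE-driven firefly luciferase in A549 cells reports Nrf2 activity; the luminescent signal after BugLite lysis is the measured value, with a prior CellTiter-Fluor read for cell health.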
# ATXN2 expr inh – reduces ATXN2 reporter expression in HEK-293 cells | HEK-293 ATXN2-luciferase reporter, luminescence, 24 h | Potency, µM (titrated, usually from 57 µM), actives largely listed as inhibitors | actives 0.72% (n = 360,000) | AID 1745845; note: nearly all actives have a fitted effect of over 55% in size
#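 qHTS (up to 57 uM final) was run with 24 h compound exposure of reporter cells at 37 °C. Each well was multiplexed: SteadyGlo luminescence measured ATXN2-luciferase expression after a fluorogenic Gly-Phe-AFC viability readout (25 uM final).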
# Nrf2 activator – activates Nrf2 signaling; Potency, µM (series often up to 46.1 µM), most hits filed as activators; actives 0.31% (n = 410,000); AREc32 ARE-luciferase reporter (MCF7-derived line), luminescence, 24 h; note: nearly all actives have a fitted effect of over 65% in size
#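 Luminescent ARE reporter assay in AREc32_Fluc cells: overnight plating at 37 deg C, 24 hr compound incubation, Steady-Glo added, 30 min RT before reading.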
# S2 tox – viability counter-screen for ATXN expression inhibitors. Potency, µM (top dose mostly 56.7 µM), hits mostly cytotoxic. actives 0.49% (n = 400,000). S2 cells (HEK-293 line with an ATXN2-luciferase reporter) viability, CellTiter-Fluor protease fluorescence, 24 h. AID 651635; note: nearly all actives have a fitted effect of over 40% in size
# Numbers stand for hits; - = inactive; ? = inconclusive; . = no result given. This is a sample that favours compounds with a hit; in the whole collection about 2.9% have one here. Calls come from the whole dose curve; as a rule, active = well fitted curve in the direction sought with a large enough effect; inconclusive = small, poorly fitted or top-dose-only effect, or another doubt; inactive = no such curve, though single readings can be large; an effect the other way counts as inactive or inconclusive.
SMILES,A549 tox,Nrf2 inh,ATXN2 expr inh,Nrf2 activator,S2 tox
Cc1nn(Cc2ccc(Cl)c(Cl)c2)c(C)c1NC(=O)c1sc2ccccc2c1Cl,-,15µM,-,-,?
COC1OC(CO)C(N=C(C)C)C1O (stereo unspecified),-,-,-,-,-
C/C(=N/NC(=O)c1cccs1)c1ccc(NC(=O)COc2ccc(Cl)cc2Cl)cc1,-,?,12.6µM,-,11.2µM
Cc1ccc(S(=O)(=O)Cc2ccc(C(=O)N3CCN(c4cccc(Cl)c4)CC3)o2)cc1,-,?,?,-,?
CCOc1ccc(-c2nc(Cn3c(=O)cc(-c4ccccc4)c4c(C)nn(C)c43)c(C)o2)cc1OC,-,?,-,-,-
Cn1nc(-c2ccc(OCC(=O)Nc3cccc(C(F)(F)F)c3)cc2)c2ccccc2c1=O,?,26µM,-,-,?
Cc1ccc(NC(=O)CN2CCc3cc4c(cc3C2)OCCCO4)cc1,-,-,-,-,-
Cn1nc(C(=O)NC2CCCN(Cc3ccccc3F)C2)c2ccccc2c1=O (stereo unspecified),-,-,-,-,-
Cc1ccccc1CN1CCC(Oc2ccc(C(=O)N3CCCC3)cc2)CC1,-,-,-,-,?
COc1ccc2c(c1)c(C1=C(c3c[nH]c4ccccc34)C(=O)NC1=O)cn2CCCN(C)C,.,.,21.7µM,.,.
CCOc1ccc(N(CC(=O)NCCC2=CCCCC2)S(=O)(=O)c2ccccc2)cc1,-,-,?,-,?
CCCn1c(C)cc(C(=O)CN2C(=O)c3ccccc3S2(=O)=O)c1C,.,.,.,-,-
Cc1ccc(OCC(=O)N2CCc3ccccc3C2)cc1,-,-,.,-,-
CC[C@H](C)[C@@H](CN[C@H](C)CNC)NCCC(c1ccccc1)c1ccccc1,-,-,?,-,32µM
Cc1ccnc(NC(=O)c2ccc(Cl)c(S(=O)(=O)N3CCCCC3)c2)c1,-,?,-,-,-
Cc1ccc(C(c2nnnn2C2CCCCC2)N(C)C2CCCCC2)cc1 (stereo unspecified),-,26µM,-,-,-
COc1ccc2c(c1)CCc1c(C(=O)Nc3c(C)nn(Cc4ccc(C)cc4)c3C)noc1-2,-,15µM,-,-,-
COc1ccc(C(=O)/C(=C\c2ccco2)N2C=CC=CC2=C(C#N)C#N)cc1,18.4µM,?,14.1µM,?,.
Cn1nc(C(F)(F)F)c2cc(NC(=O)OCc3ccc(C(C)(C)C)cc3)sc21,-,?,-,-,-
N=C1SC(c2ccccc2)C(=O)N1c1ncc(Cc2ccccc2Cl)s1 (stereo unspecified),-,-,18µM,-,.
Cc1cccc(N(C(=O)Nc2ccccc2)C2=NCC(C)S2)c1 (stereo unspecified),-,-,-,-,-
CCCC(=O)NC(c1ccc(C)cc1)c1ccc2cccnc2c1O (stereo unspecified),-,?,?,-,-
Cc1ccc(-c2cc(C(=O)NNC(=O)c3csc(N4CCOCC4)n3)c3ccccc3n2)cc1,-,20.6µM,.,-,?
CCn1c(SCc2nc(-c3cccs3)no2)nnc1-c1c[nH]c2ccccc12,?,18µM,?,-,?
Cc1ccc(-c2noc(-c3cccs3)n2)cc1,-,?,-,11µM,-
SMILES,A549 tox,Nrf2 inh,ATXN2 expr inh,Nrf2 activator,S2 tox
CN(C)CCCNC(=O)C1(O)c2cc(Br)ccc2NC(=O)N1c1ccc(Cl)cc1 (stereo unspecified),-,-,-,-,?
Cc1ccc(S(=O)(=O)NCc2ccccc2)cc1C(=O)N(C)Cc1ccc(F)cc1,-,23µM,-,-,-
Cc1nnc(N2CCCCC2)c2ccccc12,-,-,-,-,-
O=C(CNC(=O)c1ccccc1)NCCO,-,-,-,-,-
CCC(C)NC(=O)Nc1ccc(Br)cc1 (stereo unspecified),-,?,-,-,-
O=C(CSc1ccc(-c2ccco2)nn1)N1CCCC1,-,-,-,10µM,-
COc1ccc(-c2[nH]c(-c3ccc4c(c3)OCO4)nc2-c2ccccc2)cc1,?,21µM,?,-,.
COc1ccc(-n2ccnc(NCCc3ccccc3)c2=O)cc1OC,-,-,-,-,?
C/C(=N/Nc1ccnc2cc(Cl)ccc12)c1ccc(O)cc1,-,-,-,-,?
CN(CC(=O)Nc1ccccc1Cl)C(=O)CSc1nnc(N)s1,-,-,-,-,-
COc1ccc(N(CC(=O)NCCSc2ccccn2)S(C)(=O)=O)cc1,-,-,-,-,-
COc1cc2c(cc1NC(=O)CSc1nc3ccccc3[nH]1)oc1ccccc12,?,18µM,-,-,-
C[C@H](CO)N1C[C@H](C)[C@@H](CN(C)C(=O)Nc2ccc(C(F)(F)F)cc2)Oc2c(NC(=O)Nc3ccccc3)cccc2C1=O,-,?,?,-,.
C[C@H]1CN([C@@H](C)CO)C(=O)CCCn2cc(nn2)CO[C@@H]1CN(C)C(=O)Nc1cccc2ccccc12,.,.,-,-,-
O=C(/C=C/c1ccc(O)cc1)c1ccc(NC2=C(N3CCCCC3)C(=O)c3ccccc3C2=O)cc1,?,14.6µM,?,-,?
COc1cccc(-c2nc(C(=O)NCC3CCCO3)cc3c2[nH]c2ccccc23)c1 (stereo unspecified),-,20.6µM,?,-,.
O=c1[nH]c(=O)n(Cc2ccccc2)c2c1C(C(F)(F)F)(C(F)(F)F)N=C(c1ccco1)N2,.,?,-,-,-
CSCC[C@H](NC(=O)OC(C)(C)C)c1nnc(SCc2ccc(F)cc2)o1,-,26µM,-,-,-
Cc1nc2cc(-c3ccccc3)sc2c(=O)n1N,-,4.1µM,0.89µM,-,-
CC[n+]1c(/C=C/N(C)c2ccccc2)n(-c2ccccc2)c2ccc(-c3nc4ccccc4s3)cc21,?,?,4.7µM,-,13µM
CSc1nccc(-c2cc(Cl)sc2Cl)n1,-,.,-,11µM,-
CCc1nnc(NC(=O)c2ccc(S(=O)(=O)N3CCc4ccccc4C3)cc2)s1,-,?,-,-,-
COc1ccc(/C=N/Nc2ncnc(Cl)c2N)cc1OC,-,?,-,-,-
[O-][n+]1onc2c1CCC1N(O)C(c3ccccc3)CC21O (stereo unspecified),-,.,-,-,-
Cc1noc2ncnc(N3CCCC(C(=O)NCCC(C)C)C3)c12 (stereo unspecified),-,23µM,-,-,-
CCOC(=O)C(C(=O)OCC)C1N=C(N)N=C2Oc3ccccc3N21 (stereo unspecified),-,-,-,-,-
O=c1cc(NCc2ccco2)c2ccccc2o1,-,-,-,12.6µM,-
